Assay results published in the supplement of paper PMC11417369.
Over roughly 25,000 sequences, “ln(normalized median fluorescence intensity)” has its median near 9.7; the highest 2% begin near 11. Shown is part of a subset that was picked to be rich in the highest values.

system: PfAP2-HC AP2 domain (GST-tagged); experiment: gcPBM binding intensity (ln(normalized median fluorescence intensity)); higher = stronger DNA binding
Method in brief: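 Alexa488 anti-GST antibody, scanned at 488 nm, detected GST-tagged P. falciparum DNA-binding domains that had been expressed in E. coli and incubated for 1 h on an Agilent 4 × 180k array. The array carried primer-extended double-stranded 36-bp intergenic genomic probes and negative controls. Binding intensity is the highest Masliner-normalised natural-log median intensity across replicate spots of either orientation of each probe.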

Sequence	gcPBM binding intensity (ln)
GATGATACGATTATCACACATTTATACTTTCTACAT [CACACA_site5669]	9.85
CATATACACGAACACACACACACACGCACAAAAAAA [CACACA_site6376]	10.6
TCTTCCATTTTTATTACACACATAAATATGAAATCG [CACACA_site3471]	9.74
TATACATACACATACACACATACACCCATACACATA [CACACA_site1746]	10.6
CACAAAAATAAACACACACACATATATATATATATA [CACACA_site4704]	10.4
TTAGGACAAAAAAAAATAAAAATAAAATAAAATAAT [CACACA_negctrl_site1613]	9.61
TTTTTCATAAATATATGTACATATATTTTATATAAC [XGTACX_site3402]	9.66
TGTAGTCTGGAGAAGAGTACACAGTATCTGGTAGCT [XGTACX_site2036]	9.72
TTAACAAAGAAACACACACACACACCCAAAAAAAAA [CACACA_site516]	10.6
CAAAAGGATAGGCACACACACACACCGATATATATA [CACACA_site8685]	10.7
CACTAAAAGAAACACACACACACACCCATATATATA [CACACA_site4151]	11
AATTTTTTTTAATGATGTACTTTTTGAAAATAAACT [XGTACX_site4221]	9.31
TTTTACTAAATATATACACACATTATACAGATATAT [CACACA_site5765]	9.86
TTATATATATATGTATGTACTTATAACTTTTATTAG [XGTACX_site3190]	9.6
TAAAAGGATACATATACACACATATATATATATATA [CACACA_site2791]	9.85
AATATATAGAGAGATATGCACACTGTATGAATGCAC [CACACA_site2677]	9.78
AAATGTTCTTAAAAATGAATAATATATATATATATA [CACACA_negctrl_site796]	9.41
CATATACGCAAACACACACACATATATATATATATA [CACACA_site501]	11.6
AGTAAAAGAAAGCACACACACATGTATATATGTATG [CACACA_site3858]	11
AATACTAAAACCCATACACACACATATATATAGTAC [CACACA_site9041]	11
TATAAAAATAAGCACACACACAAATATATATTTATT [CACACA_site922]	10.3
TTTTTTTATATTTTTAGTACACATTGGTATATATAT [XGTACX_site4114]	9.78
ATAAATAAATAAATAAATAAATAAATAAATATATAT [CACACA_negctrl_site1728]	9.74

Sequence	gcPBM binding intensity (ln)
CATAAAAATTGAAGCACACACACAAAAGAAATACAA [CACACA_site1112]	10.7
TTTCAAAAAAATAATGTGCACATTAGAAAATAAATA [GTGCAC_site9416]	9.78
TAAAAAAAAACAGAAACACACATTATTCATATATAT [CACACA_site2049]	10.2
AAAAATATAAATGACACACACTTAAAAACAAAGAAA [CACACA_site4540]	10.2
TTATACTGTATAGTCGCACACAAAAATATAAAATAT [CACACA_site3869]	9.98
AAAAAAGAATAGCACACACACATATATAAATATAAA [CACACA_site4518]	10.5
TATGTGTTCAGTATTGCACACACACTCCAAAATAAA [CACACA_site8018]	10
TTTTATAAATATTATACATGCATAATGATAAAAAAA [TGCATGCA_site927]	9.55
AAAAAAACATGAAACACACACAAATATTTATTTATA [CACACA_site6967]	10.2
GTATCAAAAGAATACACACACACATACCTATAAATA [CACACA_site7737]	10.8
ATATATAAATTTTAGTGTACATTAATTTTTTTTTTT [XGTACX_site7782]	9.64
ATATATATATATATGTGTACATATAAGATAGAAGAA [XGTACX_site3198]	10.2
TAAGTATACGCATACACACACACACCCAAAAAAAAA [CACACA_site425]	10.4
TATACAGATGGACACACACACATATATATATATATA [CACACA_site5272]	11
AAAGAAGGTAAACACACACACACACCGACAAAAAAA [CACACA_site9255]	11.5
ACCATATAAATAAACACACACACACCCATATATATA [CACACA_site2321]	10.6
AACATATACACGAACACACACACATATATATATATA [CACACA_site502]	11.6
ATAAATACTAGGCACACACACATATAGATTTATATA [CACACA_site7064]	10.8
AATAAGCAGAAACACACACACAAAAAAAAAAAAAAA [CACACA_site719]	10.1
TAAATAAATATATATTCACACACAAACATATATATA [CACACA_site9332]	10.5
AAAAAAAAAAAAAACACACACACAAATACAAATGGT [CACACA_site1721]	10.5
ATAAAATGAACAAACACACACACATATATATATATA [CACACA_site2402]	10.9
AGAAAATACACGCATACACACACACCCACCCACATA [CACACA_site8115]	11.3
